Inconclusive results are not listed. Active and inactive are the calls of the source. Calls come from the whole dose curve; as a rule, active = well fitted inhibition curve with a large enough effect; inconclusive = small, poorly fitted or top-dose-only effect; inactive = flat fitted curve, though single readings scatter.
Key:
[1] = qHTS profiling for inhibitors of Plasmodium falciparum proliferation (AID 504749); note: nearly all actives have a fitted effect of over 60% in size;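 for activity, negative = inhibition: 0% = DMSO vehicle and full inhibition = artemisinin control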; conditions: P. falciparum in erythrocytes, SYBR Green DNA, 72 h
Outline: (§1)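 P. falciparum-infected erythrocytes (0.3% parasitemia, 2.5% hematocrit) incubated with compound 72 h at 37 C, 5% CO2. Parasite DNA detected by SYBR Green after lysis, overnight at room temperature; normalised to 0.29 uM artemisinin and DMSO.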

[2] = test system: 3D7; assay: as above; conditions: P. falciparum in erythrocytes, SYBR Green DNA, 72 h; series mostly up to 28.7 µM
Outline: as §1

[3] = test system: 7G8; assay: as above; conditions: P. falciparum in erythrocytes, SYBR Green DNA, 72 h; series mostly up to 28.7 µM
Outline: as §1

[4] = test system: AA1029; assay: as above; conditions: P. falciparum in erythrocytes, SYBR Green DNA, 72 h; series mostly up to 28.7 µM
Outline: as §1

[5] = test system: AS120; assay: as above; conditions: P. falciparum in erythrocytes, SYBR Green DNA, 72 h; series mostly up to 28.7 µM
Outline: as §1

[6] = test system: ATS189; assay: as above; conditions: P. falciparum in erythrocytes, SYBR Green DNA, 72 h; series mostly up to 28.7 µM
Outline: as §1

[7] = test system: ATS95; assay: as above; conditions: P. falciparum in erythrocytes, SYBR Green DNA, 72 h; series mostly up to 28.7 µM
Outline: as §1

[8] = test system: C2A; assay: as above; conditions: P. falciparum in erythrocytes, SYBR Green DNA, 72 h; series mostly up to 28.7 µM
Outline: as §1

[9] = test system: CP185; assay: as above; conditions: P. falciparum in erythrocytes, SYBR Green DNA, 72 h; series mostly up to 28.7 µM
Outline: as §1

[10] = test system: CP191; assay: as above; conditions: P. falciparum in erythrocytes, SYBR Green DNA, 72 h; series mostly up to 28.7 µM
Outline: as §1

[11] = test system: CP192; assay: as above; conditions: P. falciparum in erythrocytes, SYBR Green DNA, 72 h; series mostly up to 28.7 µM
Outline: as §1

[12] = test system: CP194; assay: as above; conditions: P. falciparum in erythrocytes, SYBR Green DNA, 72 h; series mostly up to 28.7 µM
Outline: as §1

[13] = test system: CP201; assay: as above; conditions: P. falciparum in erythrocytes, SYBR Green DNA, 72 h; series mostly up to 28.7 µM
Outline: as §1

[14] = test system: CP203; assay: as above; conditions: P. falciparum in erythrocytes, SYBR Green DNA, 72 h; series mostly up to 28.7 µM
Outline: as §1

[15] = test system: CP215; assay: as above; conditions: P. falciparum in erythrocytes, SYBR Green DNA, 72 h; series mostly up to 28.7 µM
Outline: as §1

[16] = test system: CP217; assay: as above; conditions: P. falciparum in erythrocytes, SYBR Green DNA, 72 h; series mostly up to 28.7 µM
Outline: as §1

[17] = test system: CP237; assay: as above; conditions: P. falciparum in erythrocytes, SYBR Green DNA, 72 h; series mostly up to 28.7 µM
Outline: as §1

[18] = test system: CP238; assay: as above; conditions: P. falciparum in erythrocytes, SYBR Green DNA, 72 h; series mostly up to 28.7 µM
Outline: as §1

[19] = test system: CP211; assay: as above; conditions: P. falciparum in erythrocytes, SYBR Green DNA, 72 h; series mostly up to 28.7 µM
Outline: as §1

[20] = at 28.7 µM (top of the series), parasite line A
[21] = at 28.7 µM (top of the series), parasite line B
[22] = at 12.8 µM (top of the series), parasite line A
[23] = at 12.8 µM (top of the series), parasite line B
Potency is the fitted concentration of half-maximal effect.

CC(=O)NC(=O)c1ccccc1O
inactive: activity, negative = inhibition [1, 20] -1.16% | activity, negative = inhibition [1, 21] 7.59% | Potency [2] | Potency [3] | Potency [4] | Potency [5] | Potency [6] | Potency [7] | Potency [8] | Potency [9] | Potency [10] | Potency [11] | Potency [12] | Potency [13] | Potency [14] | Potency [15] | Potency [16] | Potency [17] | Potency [18]

CC(=O)NO
inactive: activity, negative = inhibition [1, 20] -5.99% | activity, negative = inhibition [1, 21] 17.5% | Potency [2] | Potency [3] | Potency [4] | Potency [5] | Potency [6] | Potency [7] | Potency [8] | Potency [9] | Potency [10] | Potency [11] | Potency [12] | Potency [14] | Potency [19] | Potency [15] | Potency [16] | Potency [17] | Potency [18]

O=C(O)CCNC(=O)c1ccccc1
inactive: activity, negative = inhibition [1, 20] 0.623% | activity, negative = inhibition [1, 21] 11.8% | Potency [2] | Potency [3] | Potency [4] | Potency [5] | Potency [6] | Potency [7] | Potency [8] | Potency [9] | Potency [10] | Potency [12] | Potency [13] | Potency [14] | Potency [19] | Potency [15] | Potency [16] | Potency [17] | Potency [18]

O=C1C(=O)c2ccccc2C(O)=C1C1CCC(c2ccc(Cl)cc2)CC1 (stereo not given)
active: Potency ([1]; parasite line A) 1.4 nM | Potency ([1]; parasite line B) 3.2 nM | Potency [2] 3.2 nM | Potency [3] 1.1 nM | Potency [4] 3.2 nM | Potency [5] 4 nM | Potency [6] 2.8 nM | Potency [7] 4 nM | Potency [8] 7.9 nM | Potency [9] 3.5 nM | Potency [10] 2.8 nM | Potency [11] 5.1 nM | Potency [12] 5.7 nM | Potency [13] 6.4 nM | Potency [14] 6.4 nM | Potency [19] 5.7 nM | Potency [16] 1.4 nM | Potency [17] 1.1 nM | Potency [18] 5 nM

Cc1cccc(C)c1NC(=O)CN1CCCCCC1
inactive: activity, negative = inhibition [1, 20] 14.8% | activity, negative = inhibition [1, 21] 4.72% | Potency [2] | Potency [3] | Potency [4] | Potency [5] | Potency [6] | Potency [7] | Potency [8] | Potency [9] | Potency [10] | Potency [11] | Potency [12] | Potency [13] | Potency [14] | Potency [19] | Potency [15] | Potency [16] | Potency [18]

CCCCc1cc2ccccc2c(OCCN(C)C)n1
inactive: activity, negative = inhibition [1, 22] 8.06% | activity, negative = inhibition [1, 23] 4.66% | Potency [2] | Potency [4] | Potency [5] | Potency [6] | Potency [7] | Potency [8] | Potency [9] | Potency [10] | Potency [11] | Potency [12] | Potency [13] | Potency [14] | Potency [19] | Potency [16] | Potency [18]

C=C[C@@]1(C)CC(=O)[C@]2(O)[C@@]3(C)[C@@H](O)CCC(C)(C)[C@@H]3[C@H](O)[C@H](OC(C)=O)[C@@]2(C)O1
inactive: activity, negative = inhibition [1, 20] -7.28% | activity, negative = inhibition [1, 21] 2.74% | Potency [2] | Potency [4] | Potency [5] | Potency [6] | Potency [7] | Potency [8] | Potency [9] | Potency [10] | Potency [11] | Potency [12] | Potency [13] | Potency [14] | Potency [19] | Potency [15] | Potency [16] | Potency [17] | Potency [18]

CN1CCC(OC(c2ccccc2)c2ccccc2)CC1
active: Potency [4] 2510 nM
inactive: activity, negative = inhibition [1, 22] -11.2% | activity, negative = inhibition [1, 23] -2.27% | Potency [2] | Potency [8] | Potency [10] | Potency [11] | Potency [13]

CN(C)CCN1C(=O)c2ccccc2N(C)c2ccccc21
active: Potency [17] 3980 nM
inactive: activity, negative = inhibition [1, 20] -2.77% | activity, negative = inhibition [1, 21] 8.88% | Potency [2] | Potency [8] | Potency [15]

CCCCC(CC)COC(=O)/C=C/c1ccc(OC)cc1 (stereo not given)
inactive: activity, negative = inhibition [1, 20] 10.4% | activity, negative = inhibition [1, 21] 11.8% | Potency [2] | Potency [4] | Potency [5] | Potency [6] | Potency [7] | Potency [8] | Potency [9] | Potency [10] | Potency [11] | Potency [12] | Potency [13] | Potency [14] | Potency [19] | Potency [15] | Potency [16] | Potency [17] | Potency [18]

CCCCNc1ccc(C(=O)OCCOCCOCCOCCOCCOCCOCCOCCOCCOC)cc1
inactive: activity, negative = inhibition [1, 22] -21.5% | activity, negative = inhibition [1, 23] -9.92% | Potency [2] | Potency [4] | Potency [5] | Potency [6] | Potency [7] | Potency [8] | Potency [9] | Potency [10] | Potency [11] | Potency [12] | Potency [13] | Potency [14] | Potency [19] | Potency [15] | Potency [16] | Potency [17] | Potency [18]

COc1ccc(C(Cl)=C(c2ccc(OC)cc2)c2ccc(OC)cc2)cc1
inactive: Potency [11] | Potency [12] | Potency [13] | Potency [14] | Potency [19] | Potency [15]
active: Potency ([1]; parasite line A) 3980 nM | Potency ([1]; parasite line B) 3980 nM | Potency [4] 6310 nM | Potency [5] 3550 nM | Potency [6] 2820 nM | Potency [7] 11200 nM | Potency [8] 3980 nM | Potency [10] 12600 nM | Potency [16] 11200 nM | Potency [18] 10000 nM

COc1ccc(CN(CCN(C)C)c2ncccn2)cc1
active: Potency [17] 7080 nM
inactive: activity, negative = inhibition [1, 20] 12.9% | activity, negative = inhibition [1, 21] 5.48% | Potency [2] | Potency [4] | Potency [5] | Potency [6] | Potency [7] | Potency [8] | Potency [9] | Potency [10] | Potency [11] | Potency [12] | Potency [13] | Potency [19] | Potency [15] | Potency [16] | Potency [18]

COc1ccc2c(c1)c1c3n2CCN(C)C3=NCC1
inactive: activity, negative = inhibition [1, 20] -3.91% | activity, negative = inhibition [1, 21] 11.3% | Potency [2] | Potency [4] | Potency [5] | Potency [6] | Potency [7] | Potency [8] | Potency [9] | Potency [10] | Potency [11] | Potency [12] | Potency [13] | Potency [14] | Potency [19] | Potency [15] | Potency [16] | Potency [18]

— PubChem BioAssay (NCATS)
